# Screens from PubChem.
# RORgamma inh – inhibitors of mouse ROR gamma transcriptional activity; P51450; AID 2551; Potency, µM (titrated, usually from 53.6 µM), most hits filed as inhibitors; 5.4% of 310,000 active; Drosophila S2 Gal4-RORgamma UAS-luciferase reporter, 20 h; note: nearly all actives have a fitted effect of over 60% in size
# Target sequence (P51450 whole entry, looked up, the tested form may be a part): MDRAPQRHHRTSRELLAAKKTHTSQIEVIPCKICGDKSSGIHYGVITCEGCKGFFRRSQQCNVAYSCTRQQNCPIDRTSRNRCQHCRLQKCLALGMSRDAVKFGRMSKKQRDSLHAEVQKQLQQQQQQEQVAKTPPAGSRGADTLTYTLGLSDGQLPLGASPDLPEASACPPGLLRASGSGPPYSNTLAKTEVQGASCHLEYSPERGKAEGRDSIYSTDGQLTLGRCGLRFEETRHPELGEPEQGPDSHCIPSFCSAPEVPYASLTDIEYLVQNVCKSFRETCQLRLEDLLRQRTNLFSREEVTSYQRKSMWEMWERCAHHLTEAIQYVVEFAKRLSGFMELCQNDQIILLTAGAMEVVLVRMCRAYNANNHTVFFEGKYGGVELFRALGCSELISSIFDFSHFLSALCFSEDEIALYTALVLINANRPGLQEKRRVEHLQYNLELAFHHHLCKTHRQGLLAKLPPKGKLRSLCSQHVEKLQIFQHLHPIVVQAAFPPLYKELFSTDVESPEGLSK
#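 Stably transfected Drosophila Schneider cells are the test system, with ROR gamma fused to Gal4 and luciferase under UAS control; luminescence is read after 20 hr of 700 uM copper sulfate induction at ambient temperature.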
# IL1B secr inh – inhibitors of inflammasome signaling (IL-1 beta secretion) | THP-1 LPS/ATP IL-1B secretion, AlphaLISA, 16 h; active compounds read low | activity change, % at 57.5 µM | 4.7% of 360,000 active | AID 743279; in the data active = activity change below about -50%; inconclusive = mostly about -30% to -49%
#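 THP-1 cells pretreated 1 hr with compounds (up to 57.5 uM final), then stimulated with LPS (250 ng/mL final) plus ATP (1.25 mM final); secreted IL-1B measured by AlphaLISA after 16 hr, decreased signal indicating inhibition.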
# TDP1 cell CPT – DT40-hTDP1 cell growth loss with CPT. chicken DT40 Tdp1-/-;hTDP1 cells + 20 nM CPT, ATP luminescence, 48 h. 12% of 420,000 active. Potency, µM (top dose mostly 46.2 µM), hits mostly inhibitors; note: nearly all actives have a fitted effect of over 55% in size
#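 Chicken DT40 Tdp1-/- cells stably complemented with human TDP1 were seeded at 400 cells/well in medium containing 20 nM camptothecin, exposed to pin-transferred compounds, and grown at 37 °C for at least 48 hr. Viability was read as ATP luminescence.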
# TDP1 cell noCPT – qHTS for Inhibitors of human tyrosyl-DNA phosphodiesterase 1 (TDP1): qHTS in cells in absence of CPT; DT40 Tdp1-/- hTDP1 cells, no CPT, ATP luminescence, 48 h; Potency, µM (top dose mostly 46.2 µM), hits mostly inhibitors; 15% of 420,000 active; note: nearly all actives have a fitted effect of over 55% in size
#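 Chicken DT40 Tdp1-/- cells stably complemented with human TDP1 were seeded at 400 cells/well with DMSO in place of 20 nM camptothecin. After compound pinning, cells grew at least 48 hr at 37 °C; viability read by CellTiter-Glo luminescence.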
# Gal4-VP16 FLuc – inhibits Gal4-VP16 luciferase reporter, ROR gamma counter-screen; Drosophila S2 Gal4-VP16 UAS-luciferase, luminescence, 20 h; AID 2546; 3.5% of 310,000 active; Potency, µM (titrated, usually from 53.6 µM), most hits filed as inhibitors;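 note: Gal4-VP16 expression switched on by copper sulfate through the metallothionein promoter; nearly all actives have a fitted effect of over 50% in size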
# ELG1 repair inh – ELG1-dependent DNA repair inhibition. Potency, µM (doses to about 46.1 µM), hits mostly inhibitors. 2.3% of 330,000 active. HEK293T ELG1-luciferase reporter, luminescence, 16 h; DNA damage induced by 5-fluorouridine. AID 504467; note: nearly all actives have a fitted effect of over 55% in size
#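 In this reporter screen, reduction of luminescence relative to DMSO vehicle indicated activity. Compounds and 5-fluorouridine were added together to 2,000 cells per well, incubated for 16 hr at 37 °C, then developed with ONE-Glo.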
# Hits are given with their value; – = inactive; ? = inconclusive; · = no result shown; [ ] = dose if it differs, or a comment. The list is not random: actives were taken first. Their share in the collection is about 21%. Unless noted, calls come from the whole dose curve; as a rule, active = well fitted curve in the direction sought with a large enough effect; inconclusive = small, poorly fitted or top-dose-only effect, or another doubt; inactive = no such curve, though single readings can be large; an effect the other way counts as inactive or inconclusive.
SMILES,RORgamma inh,IL1B secr inh,TDP1 cell CPT,TDP1 cell noCPT,Gal4-VP16 FLuc,ELG1 repair inh
CSCCC(NS(=O)(=O)c1cccc(C(F)(F)F)c1)C(=O)N1CCN(C(=O)c2ccco2)CC1 (stereo not drawn),·,–,–,–,·,·
Cc1oc(-c2ccccc2F)nc1CN1CCC(C(=O)NCCC2=CCCCC2)CC1,–,–,?,23.1µM,–,–
COc1cccc(C2C3=C(N=C4SCC(=O)N42)c2ccccc2CC3)c1OC (stereo not drawn),–,–,23.1µM,20.6µM,–,–
CCC1CCCCN1CCCNC(=O)C1CCC(CNS(=O)(=O)c2c(C)cc(C)cc2C)CC1 (stereo not drawn),–,–,29µM,?,–,?
CCOC(=O)C1CCCN(C(=O)CSc2nnnn2C)C1 (stereo not drawn),·,–,–,–,·,–
O=C(NCCCc1nc2ccccc2n1CCCOc1ccccc1)C1CCCCC1,·,·,11µM,10µM,·,·
C[C@H]1CN([C@@H](C)CO)S(=O)(=O)c2ccc(-c3ccccc3)cc2O[C@H]1CN(C)C(=O)C1CCC1,·,–,?,15µM,·,·
COc1ccc(CCNS(=O)(=O)CCNC(=O)c2ccc3c(c2)OCO3)cc1,·,–,–,?,·,–
CCC[C@H]1CN(c2ccccc2)C(=O)[C@@H]1CC(=O)NC,·,–,–,–,·,·
CCOC(=O)C(Sc1cc(-c2ccccc2)nc2ncnn12)C(C)=O (stereo not drawn),0.631µM,–,?,18.4µM,2.82µM,–
CCCCN1CC(=O)N2[C@H]3c4ccc(OC)cc4OC[C@@H]3[C@H](c3ccccc3)[C@]2(C)C1=O,·,–,?,23µM,·,?
O=C1/C(=C/c2ccc([N+](=O)[O-])cc2)C=C(c2ccccc2)N1c1ccc(O)cc1,–,-99,5.2µM,2.9µM,–,?
Cc1ccccc1OCC(=O)Nc1ccccc1C(=O)OCc1cc(=O)n2c(C)csc2n1,·,·,2.6µM,4.6µM,·,·
CO[C@H]1COC(=O)C/C=C\[C@H](C)[C@@H](NS(=O)(=O)c2ccc(C)cc2)COC(=O)C/C=C\[C@@H]1C,–[10 µM],·,·,·,–[10 µM],·
CCC(=O)N(Cc1cc(=O)[nH]c2ccccc12)c1ccccc1,–,–,–,–,–,–
Cc1cc(/C=N/NC(N)=S)c(O)c(/C=N/NC(N)=S)c1,0.2µM,–,–,?,0.45µM,–
Cc1ccccc1CN1C(=O)c2ccccc2Sc2ccc(C(=O)N3CCOCC3)cc21,·,·,?,18.4µM,·,·
Cc1ccc(C(=O)OCC(=O)N2CCC(c3ccccc3)=N2)cc1,·,-85.1,?,?,·,–
O=C(c1nn2c(C(F)(F)F)cc(-c3ccco3)nc2c1Br)N1CCCc2ccccc21,–,–,16µM,12µM,–,?
CCC(C)n1c(SCC(=O)Nc2ccccc2C(F)(F)F)nc2ccsc2c1=O (stereo not drawn),?,–,–,–,–,?
CCOc1ccc2nc(N3CCCC(C(=O)NCCc4ccc(SC)cc4)C3)sc2c1 (stereo not drawn),·,·,–,?,·,·
COc1ccc(/C=N/Nc2nc3ccccc3[nH]2)cc1OC,–,-75,?,?,–,?
Cc1ccc(S(=O)(=O)NNC(=O)c2ccc(F)cc2)cc1,–,–,–,–,–,–
COc1cc(OC)c(OC)cc1/C=N/Nc1nc2ccccc2[nH]1,–,–,–,–,–,?
Nc1ncnc2c1ccn2[C@H]1CN(Cc2ccc3c(c2)OCO3)C[C@@H](CO)O1,·,?,?,13µM,·,·
Cc1ccc(CNC(=O)CCCCCNc2nc(=S)[nH]c3ccccc23)cc1,?,·,·,·,–,?
CCCCNc1ncnc2c1cnn2-c1ccc(Cl)cc1,–,–,3.7µM,4.6µM,–,?
COc1ccc(C(=O)O)cc1NC(=S)NC(=O)/C=C/c1ccc(C(C)C)cc1,–,-66.0,–,–,–,–
CCOC(=O)N1CCN(C(=S)NC(=O)c2ccc(F)c(F)c2)CC1,0.631µM,–,?,14.6µM,1µM,–
